# In PubChem BioAssay (NCATS):
# Results filed as inconclusive are left out. A call without a number means that no potency is given here. The source made the active and inactive calls. Calls come from the whole dose curve.
# Assay: Cytotoxicity counterscreen for inhibitors of SARS-CoV-2 cell entry (AID 1645845); note: nearly all actives have a fitted effect of over 50% in size
# Details: cell viability (SARS-CoV-2 entry assay cells); series mostly up to 57.1 µM
# How it was run: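 ATP-content luminescence (ATPLite 1step, 15 min RT) read after 48 h compound exposure of Expi293F cells stably expressing human ACE2; normalized to cells-only wells and media-only wells.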
row,SMILES,Potency
1,CCN(CC)CC(=O)Nc1c(C)cccc1C(=O)OC,inactive
2,O=C(Nc1ccc([N+](=O)[O-])cc1)Nc1ccc([N+](=O)[O-])cc1,inactive
3,CCCCN1CCCC[C@H]1C(=O)Nc1c(C)cccc1C,inactive
4,COCc1c(C(C)C)nc(C(C)C)c(/C=C/[C@@H](O)C[C@@H](O)CC(=O)O)c1-c1ccc(F)cc1,inactive
5,CC(=O)c1ccc2c(c1)N(CCCN1CCC(CCO)CC1)c1ccccc1S2,inactive
6,CN(C)CCCOc1nn(Cc2ccccc2)c2ccccc12,inactive
7,CC(C)(C)c1ccc(C(O)CCCN2CCC(C(O)(c3ccccc3)c3ccccc3)CC2)cc1 (stereo not drawn),inactive
8,Cc1ncc(CSSCc2cnc(C)c(O)c2CO)c(CO)c1O,inactive
9,O=C(O)c1ccccc1Nc1cc(Cl)ccc1C(=O)O,inactive
10,C/C=C(/C(=C/C)c1ccc(O)cc1)c1ccc(O)cc1,inactive
11,CCCCOc1cc(C(=O)OCCN(CC)CC)ccc1N,inactive
12,O=C(Nc1ccc(S(=O)(=O)N2CCOCC2)cc1)c1cc(Cl)ccc1NS(=O)(=O)c1ccc(Cl)s1,inactive
13,CCC(C)(C)c1ccc(CC(C)CN2C[C@@H](C)O[C@@H](C)C2)cc1 (stereo partly drawn),inactive
14,Cn1cc(C(=O)[C@@H]2CCc3nc[nH]c3C2)c2ccccc21,inactive
15,CN1CCCCC1CCN1c2ccccc2Sc2ccc(S(C)=O)cc21 (stereo not drawn),inactive
16,N[C@H](C(=O)O)[C@@H](O)c1ccc(O)c(O)c1,inactive
17,Cc1ccc(C(=O)Oc2ccc(C(O)CNC(C)(C)C)cc2OC(=O)c2ccc(C)cc2)cc1 (stereo not drawn),inactive
18,C(=C\c1ccccc1)/CN1CCN(C(c2ccccc2)c2ccccc2)CC1,inactive
19,Nc1c(NC/C=C\COc2cc(CN3CCCCC3)ccn2)c(=O)c1=O,inactive
20,Nc1c2c(nc3ccccc13)CCCC2,inactive
21,CCCCNc1ccc(C(=O)OCCN(CC)CC)cc1,inactive
22,CC(=O)Oc1ccc(C(=C2CCCCC2)c2ccc(OC(C)=O)cc2)cc1,inactive
23,CC(C(O)c1ccccc1)N(C)CCOC(c1ccccc1)c1ccccc1 (stereo not drawn),inactive
